Screening data deposited in PubChem by several laboratories.
ERa coact pot – ER-alpha (human) coactivator binding potentiation; P03372; TR-FRET ERalpha-LBD/SRC-Cy5 coactivator binding, 2 h; 100 = basal binding, no effect; coactivator binding (% of control), % at 25.6 µM; hit rate 1.3% among 86,000; in the data active = activity above about 200%;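 note: binding measured in presence of low estradiol as agonist stimulus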
Smad3 inh – inhibitors of human Smad3 transcription factor binding | inhibition, % at 25 µM | TR-FRET Smad3/Dy647-FoxH1 peptide binding, europium anti-His | P84022 | hit rate 0.29% among 88,000 | AID 630;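 active = compounds that reduce the energy-transfer binding signal between the protein and its labelled peptide by more than half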
Target sequence (P84022 whole entry, looked up): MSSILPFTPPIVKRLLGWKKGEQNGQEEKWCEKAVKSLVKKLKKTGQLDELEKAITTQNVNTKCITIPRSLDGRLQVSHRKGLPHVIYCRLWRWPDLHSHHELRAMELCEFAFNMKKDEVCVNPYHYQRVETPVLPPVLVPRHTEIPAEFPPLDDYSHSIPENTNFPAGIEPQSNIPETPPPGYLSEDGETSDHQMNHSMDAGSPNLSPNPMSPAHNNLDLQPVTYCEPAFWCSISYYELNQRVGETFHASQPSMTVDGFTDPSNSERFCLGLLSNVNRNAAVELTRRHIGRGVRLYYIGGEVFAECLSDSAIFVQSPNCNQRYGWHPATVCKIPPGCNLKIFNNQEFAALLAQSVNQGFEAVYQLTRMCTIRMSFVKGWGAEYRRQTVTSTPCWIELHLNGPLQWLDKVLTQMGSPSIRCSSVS
ERa coact inh – ER-alpha (human) coactivator binding inhibition; TR-FRET ER-alpha LBD / SRC-1 peptide, estradiol-bound; hit rate 1.7% among 86,000; P03372; AID 629; inhibition, % at 25.6 µM; in the data active = inhibition above about 50%
Calb biofilm kill – kills Candida albicans biofilms; C. albicans biofilm + clotrimazole, Alamar Blue; inhibition, % at 6 µM; hit rate 0.14% among 85,000;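 active = inhibition above 20%; inactive = inhibition below 20%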;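 note: preformed 24 hr biofilms exposed to compound for 48 hr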
ERb coact inh – blocks coactivator binding to human estrogen receptor beta; hit rate 1.3% among 86,000; inhibition, % at 25.6 µM; TR-FRET ER-beta LBD / SRC1-Cy5 peptide binding; receptor agonist-loaded with 1 µM estradiol;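 active = compounds whose percent inhibition of the receptor-coactivator binding signal exceeds about 50% in the single-dose screen, limit read from the data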
Large screens that a line does not name were inactive; [ ] = dose if it differs, or a comment. An excerpt weighted towards active compounds, which were near 3.6% of everything screened.

Cc1csc(NC(=O)c2nc(-c3ccccc3)n(-c3ccccc3)n2)n1	none
COc1ccccc1N1CCN(C(=O)CSc2ncccc2-c2nc3ccccc3[nH]2)CC1	none
O=C(Nc1cc(C(F)(F)F)ccc1N1CCCCC1)c1ccco1	ERa coact pot 693[fluorescence artefact?]
Cc1cccc(-n2c(SCc3cc(=O)n4ccsc4n3)nc3ccccc32)c1	ERa coact inh 60.1
CCN(Cc1ccncc1)C(=O)C1CCN(S(=O)(=O)c2cccs2)CC1	none
NC(=O)c1sc2cc(C(F)(F)F)cnc2c1-c1cccs1	none
CC(=O)n1c(COS(C)(=O)=O)nc2ccccc21	none (no result: ERa coact pot, ERa coact inh, Calb biofilm kill, ERb coact inh)
Cc1cc(C)nc(NC2=NCC(=O)N2c2cc(Cl)cc(Cl)c2)n1	ERa coact pot 474.1[fluorescence artefact?]
O=C(Nc1cccnc1)c1c(F)c(F)c(F)c(F)c1F	Calb biofilm kill 22.7
CCn1c(SCC(=O)Nc2oc(-c3ccccc3)c(-c3ccccc3)c2C#N)nnc1-c1ccco1	none
O=C(CSc1ncccc1-c1nc2ccccc2[nH]1)N1CCN(c2ccccc2F)CC1	ERa coact pot 223.4
CCCSc1nc(C)c(-c2csc(C(C#N)=C3CCCC3)n2)cc1C#N	ERa coact inh 69
O=C1c2ccccc2C(=O)N1CCCc1nc2ccccc2c(=O)n1CCCn1ccnc1	ERa coact pot 516
CCNC(=O)NC(=O)CSc1cccc(C(F)(F)F)c1	none
O=C1C(=O)c2ccccc2C(O)=C1C(CCc1ccccc1)C1=C(O)c2ccccc2C(=O)C1=O	none (no result: ERa coact pot, ERa coact inh, Calb biofilm kill, ERb coact inh)
Cn1c(-c2ccc(C=O)s2)nc2c3ccccc3c3ccccc3c21	ERa coact pot 364[fluorescence artefact?]
COc1ccc(C2(CNC(=O)CCC(=O)O)CCCC2)cc1OC	none
CSc1nc(NCCOCCO)c2sc3nc(-c4ccco4)c4c(c3c2n1)CCC4	ERa coact inh 79.0, ERb coact inh 76.0[fluorescence artefact?]
Cc1sc2ncnc(SCC(=O)c3ccc(Cl)s3)c2c1C	ERa coact pot 243.1
COc1ccccc1NC(=O)c1c(NC(=O)c2ccco2)sc2c1CCC2	ERa coact inh 70[fluorescence artefact?]
COc1ccc(-c2nn3c(-c4ccc(F)cc4)nnc3s2)cc1	none
COc1ccc(OC)c(C(C)NC(=O)c2ccco2)c1 (centres undefined)	none (no result: Calb biofilm kill)
NC1=N[C@@H](c2ccc(Cl)cc2)N(c2ccc(S(N)(=O)=O)cc2)C(N)=N1	none (no result: ERa coact pot, ERa coact inh, Calb biofilm kill, ERb coact inh)
O=C(Nc1cc(C(F)(F)F)ccc1N1CCCCC1)c1ccc(Br)o1	none
O=C(CSc1nnc(-c2cccc(Cl)c2)o1)Nc1ccc2c(c1)OCCO2	ERa coact inh 54[fluorescence artefact?]
Cc1ccc(-n2nc3ccc(NC(=O)c4ccco4)cc3n2)cc1	ERa coact inh 71.1[fluorescence artefact?]
Cc1sc2c(c1C)c(=O)nc1scc(C)n12	none
O=C(Nc1cccnc1)c1ccc(Cl)c(S(=O)(=O)N2CCCCCC2)c1	none
CCOC(=O)C1CCN(C(=O)Nc2ccc3nc(-c4ccco4)c(-c4ccco4)nc3c2)CC1	ERa coact inh 96[fluorescence artefact?], ERb coact inh 95[fluorescence artefact?]
COCC(C)n1c(C)cc(C(=O)COC(=O)c2c(NC(C)=O)sc(C)c2C)c1C (centres undefined)	ERa coact pot 542[fluorescence artefact?]
Cc1cc(C)c(NC(=O)c2cc3c(nc4sccn43)s2)c(C)c1	ERa coact inh 86[fluorescence artefact?], ERb coact inh 55[fluorescence artefact?]
O=C(O)c1ccc(Cc2ccccc2C(=O)O)cc1	none (no result: ERa coact pot, ERa coact inh, Calb biofilm kill, ERb coact inh)
CCOc1cccc(NC(=O)C2CC(=O)NC(=Nc3ccccc3)S2)c1 (centres undefined)	none
O=C(Nc1ccccc1C(=O)O)c1ccc2ccccc2n1	ERb coact inh 90.7[fluorescence artefact?]
N#CC1=C(N)OC2=C(C(=O)CCC2)C1CCc1ccccc1 (centres undefined)	ERa coact inh 100[fluorescence artefact?]
Oc1c(Cl)cc(Cl)cc1Sc1cc(Cl)cc(Cl)c1O	ERa coact inh 96.8, ERb coact inh 93.0
COC(=O)c1sccc1NC(=O)c1sccc1C	none
Nc1nc(N)c2[nH]c(CNC3CCC(C(=O)O)CC3)nc2n1 (centres undefined)	none (no result: ERa coact pot, ERa coact inh, Calb biofilm kill, ERb coact inh)
CC(=O)Nc1ccc(N2CCN(C(C)=O)CC2)cc1	ERb coact inh 63.5
Cc1cc(NC(=O)CSc2ncnc3sc4c(c23)CCC(C)C4)no1 (centres undefined)	ERa coact pot 375.2[fluorescence artefact?]
COc1cccc(CN2CCNC(=O)C2CC(=O)O)c1OC (centres undefined)	none
O=C(Nc1cccc2c1CCCC2)c1ccc(Br)o1	none
Cc1nn(Cc2ccc(Cl)c(Cl)c2)c(C)c1NC(=O)c1cc(-c2ccc3c(c2)OCO3)on1	none
Cc1c(CNCc2cccs2)c(C(=O)O)c(C)n1Cc1ccccc1	ERa coact pot 229.1[fluorescence artefact?]
O=c1c2ccccc2nc2n1CCCCN2	ERa coact inh 79.9
N#Cc1c(N)nc(SC2CCCCC2=O)c(C#N)c1-c1ccco1 (centres undefined)	ERa coact pot 217[fluorescence artefact?]
COc1cc2[nH]c(=O)n(Cc3ccc(C(=O)NC4CCCC4)cc3)c(=O)c2cc1OC	Calb biofilm kill 24
CC(=O)OCC(=O)[C@@]12OC(C)(C)O[C@@H]1C[C@H]1[C@H]3CC=C4C[C@@H](O)CC[C@]4(C)[C@@H]3CC[C@@]12C	Smad3 inh 98 (no result: ERa coact pot, ERa coact inh, Calb biofilm kill, ERb coact inh)
CCCCC1C(=O)N(c2ccccc2)N(c2ccccc2)C1=O	ERa coact inh 92, ERb coact inh 83[fluorescence artefact?]
Cc1ccc(NC(=O)Cn2c(=O)oc3cc(S(=O)(=O)N4CCC(C)CC4)ccc32)cc1C	ERb coact inh 61.6[fluorescence artefact?]
O=c1cc(-c2ccccc2)nc2n1Cc1ccccc1-2	ERb coact inh 55[fluorescence artefact?]
Cc1nc(NC(=O)c2ccccc2)sc1-c1csc(N)n1	none
O=C(COc1ccc2c(c1)OCO2)Nc1ccc2c(c1)oc1ccccc12	ERa coact inh 51[fluorescence artefact?]
CC(=O)c1ccc(NCC(=O)N2CCN(c3ccccc3)CC2)cc1	ERa coact inh 85.0, ERb coact inh 56.6
O=S(=O)(O)[C@@H](CO)c1ccccc1 (tested in a mixture with another compound)	none (no result: ERa coact pot, ERa coact inh, Calb biofilm kill, ERb coact inh)
O=C(Nc1ccccc1C(=O)O)c1ccccc1	ERb coact inh 50.6
CCOC(=O)COc1cccc2c(=O)n(CC(=O)N3CCCc4ccccc43)ccc12	ERb coact inh 51[fluorescence artefact?]
CC(N1CCOC1=O)S(=O)(=O)c1ccccc1 (centres undefined)	none
COC(=O)c1sccc1NC(=O)c1cc(OC)cc(OC)c1	ERa coact pot 440[fluorescence artefact?]
